PubChem BioAssay (NCATS)
Results filed as inconclusive are left out. Entries that show only a call come without a potency. Unmarked numbers belong to inactive results. Activity calls are given as the source filed them. Unless noted, the call rests on the fitted dose curve; in most records, active means well fitted curve in the direction sought with a large enough effect; inconclusive means small, poorly fitted or top-dose-only effect, or another doubt; inactive means no such curve, though single readings can be large; an effect the other way counts as inactive or inconclusive.

How the values were obtained:
[1] = target: Calcium and integrin-binding protein 1 (Homo sapiens) (UniProt Q99828); assay: Primary qHTS for Identification of Calcium Integrin Binding Protein 1 (CIB1) Competitor (AID 1508620); further: potency means the concentration at half of the fitted maximal effect;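 on activity change, negative = inhibition: GST tagged CIB1 binding a fluorescein labelled alphaIIb integrin peptide tracer; top concentration of the series differs between compounds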
How it was run: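 CIB1-GST (1 uM final) and compound incubated 15 min at room temperature before adding FITC-alphaIIb peptide tracer (100 nM final). Competition for binding read by fluorescence polarization (ex 480, em 540) after another 15 min at room temperature.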

[2] = target: Cytochrome P450 2D6 (Homo sapiens) (UniProt P10635); assay: Cytochrome P450 family 2 subfamily D member 6 (CYP2D6) small molecule antagonists: luciferase biochemical (cell-free) qHTS assay (AID 1645840; active means well fitted curve in the direction sought with a large enough effect in the repeat runs; an effect the other way counts as inactive or inconclusive; further: nearly all actives have a fitted effect of over 55% in size; further: potency means the concentration at half of the fitted maximal effect)
How it was run: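 P450-Glo luminescent screen: recombinant CYP2D6 enzyme–proluciferin substrate mix preincubated with compound 10 min at room temperature, then NADPH regeneration added for 1 h at room temperature. Detection reagent added for 20 min; luciferin light read as relative luminescence units.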

[3] = Primary qHTS for inhibitors of nuclear receptor binding SET domain protein 2 (NSD2) in an isogenic RCH-ACV NSD2 p.E1099K mutant (9B) (AID 1645876); further: nearly all actives have a fitted effect of over 70% in size; further: potency means the concentration at half of the fitted maximal effect
[4] = A High-Content qHTS Against Drug Library for the Identification of Small Molecules that Inhibit DYT1 Early Onset Primary Dystonia-Associated Cell Pathology (AID 1645839; calls by dose curve; further: potency means the concentration at half of the fitted maximal effect)
How it was run: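 In this high-content image screen, delE TorsinA mislocalization in inducible Flp-In 293 cells is scored as %pathology, with cell count serving as the counterscreen. Compound exposure lasts 48 h under tetracycline induction in reduced-serum medium.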

[5] = Cytotoxicity counterscreen for inhibitors of SARS-CoV-2 cell entry (AID 1645845; calls by dose curve; further: nearly all actives have a fitted effect of over 50% in size); conditions: outcome: dose series up to 57.1 µM unless noted
How it was run: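 48 h compound treatment (after 1 h preincubation), HEK293-ACE2 cells, 37 C/5% CO2; ATP luminescence endpoint; normalized to cell wells and media blanks.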

[6] = Primary qHTS for small molecule stabilizers of the endoplasmic reticulum resident proteome: Secreted ER Calcium Modulated Protein (SERCaMP) assay (AID 1508630)
How it was run: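 GLuc-SERCaMP-expressing SH-SY5Y cells, pretreated 16 h with compound, are challenged with thapsigargin to empty ER calcium stores; after 4 h, coelenterazine is added directly to the medium and luminescence is imaged.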

[7] = Primary qHTS to identify inhibitors of SARS-CoV-2 cell entry (AID 1645846; calls by dose curve; further: potency means the concentration at half of the fitted maximal effect; nearly all actives have a fitted effect of over 45% in size); conditions: activity change, negative = inhibition: at 57.1 µM (top of the series) unless noted
How it was run: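 HEK293 cells stably expressing human ACE2, pre-treated 1 h with compound, then infected with MLV particles pseudotyped with Wuhan-Hu-1 spike (C-terminal 19-aa truncation). Luciferase luminescence after 48 h at 37 °C, normalised to spike PP and bald PP.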

Chain of Cytochrome P450 2D6 (Homo sapiens) (P10635 whole entry, looked up): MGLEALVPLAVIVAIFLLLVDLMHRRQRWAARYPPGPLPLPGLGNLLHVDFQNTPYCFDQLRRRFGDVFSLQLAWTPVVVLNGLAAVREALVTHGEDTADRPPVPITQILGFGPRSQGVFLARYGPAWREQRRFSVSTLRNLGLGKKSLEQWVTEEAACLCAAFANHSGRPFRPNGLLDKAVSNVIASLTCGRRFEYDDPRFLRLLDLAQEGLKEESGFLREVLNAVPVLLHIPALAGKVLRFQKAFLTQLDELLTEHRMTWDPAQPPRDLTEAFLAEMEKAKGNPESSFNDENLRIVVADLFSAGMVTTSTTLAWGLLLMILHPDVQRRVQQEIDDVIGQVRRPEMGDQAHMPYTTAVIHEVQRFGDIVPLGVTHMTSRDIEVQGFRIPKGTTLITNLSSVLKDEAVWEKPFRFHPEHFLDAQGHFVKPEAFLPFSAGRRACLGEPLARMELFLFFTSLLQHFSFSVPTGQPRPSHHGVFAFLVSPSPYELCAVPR
Chain of Calcium and integrin-binding protein 1 (Homo sapiens) (Q99828 whole entry, looked up): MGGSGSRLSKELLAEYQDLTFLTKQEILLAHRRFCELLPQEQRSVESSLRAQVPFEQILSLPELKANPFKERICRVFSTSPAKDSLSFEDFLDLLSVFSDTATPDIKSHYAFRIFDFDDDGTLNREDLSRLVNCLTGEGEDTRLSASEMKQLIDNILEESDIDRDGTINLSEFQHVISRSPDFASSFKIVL

For Cc1cc(C(=O)CN2CCCC2)c(C)n1-c1ccc(F)cc1, the Potency [1] was “inactive”, the Potency [2] was 0.952 µM (active) and the Potency [3] was “inactive”.

For CC1=C2C(=O)C3[C@@H](CC=C4C[C@@H](O)CC[C@@]43C)[C@@H]2CC[C@]12O[C@@H]1C[C@H](C)CN[C@H]1[C@H]2C (stereo partly drawn), the Potency [1] was “inactive” and the Potency [3] was “inactive”.

For Cn1ncnc1COc1nn2c(-c3c(F)cccc3F)nnc2cc1C1CCC1, the Potency [1] was “inactive”, the Potency [2] was “inactive” and the Potency [3] was “inactive”.

In the case of COC1=CC(=O)O[C@@H](/C=C/c2ccccc2)C1, the Potency [1] is reported as “inactive” and the Potency [3] is reported as “inactive”.

For CC(N)Cc1c[nH]c2ccccc12 (stereo not drawn), the Potency [1] was “inactive”, the Potency [2] was 23.9 µM (active) and the Potency [3] was “inactive”.

With CC12CCC3C(CCC4(O)CC(O)CCC34C=O)C1(O)CCC2C1=CC(=O)OC1 (stereo not drawn) the Potency [1] was “inactive” and the Potency [3] was 0.258 µM (active).

In the case of CCc1[nH]c2ccc(OC)cc2c1CCN(C)C, the Potency [1] is reported as “inactive”, the Potency [2] is reported as 1.9 µM (active) and the Potency [3] is reported as “inactive”.

With Cc1cn(C[C@H](N)C(=O)O)c(=O)n(Cc2cc(-c3ccccc3)sc2C(=O)O)c1=O the Potency [1] was “inactive”, the Potency [2] was “inactive” and the Potency [3] was “inactive”.

In the case of CN1C(=O)N(c2ccc(C#N)c(C(F)(F)F)c2)C(=O)[C@]1(CO)c1ccccc1, the Potency [1] is reported as “inactive” and the Potency [3] is reported as “inactive”.

With C=C[C@H]1[C@H](O[C@@H]2O[C@H](CO)[C@@H](O)[C@H](O)[C@H]2O)OC=C2C(=O)OCC[C@H]21 the Potency [1] was “inactive” and the Potency [3] was “inactive”.

In the case of CCCSP(=O)(OCC)SCCC, the Potency [1] is reported as “inactive”, the Potency [4] is reported as “inactive” and the Potency [2] is reported as 58.4 µM (active).

With COC1CC(O[C@H]2CC[C@]3(C=O)C4CC[C@]5(C)[C@@H](C6=CC(=O)OC6)CC[C@]5(O)[C@@H]4CC[C@]3(O)C2)OC(C)C1O[C@@H]1O[C@H](CO)[C@@H](O)[C@H](O)[C@H]1O (stereo partly drawn) the Potency [1] was “inactive” and the Potency [3] was 0.0541 µM (active).

With CN1C(=O)c2ccccc2NC(=O)C1Cc1ccccc1 (stereo not drawn) the Potency [1] was “inactive” and the Potency [3] was “inactive”.

With Cc1cccc(NC(=O)N[C@@H]2N=C(c3ccccc3)c3ccccc3N(C)C2=O)c1 the Potency [1] was “inactive” and the Potency [2] was “inactive”.

With COc1cc(C)[nH]c(=O)c1CNC(=O)c1c(C)n([C@H](C)C2CCOCC2)c2ccccc12 the Potency [1] was “inactive”, the Potency [2] was “inactive” and the outcome [5] was “inactive”. For the same molecule, the Potency [3] was “inactive”.

With C=C1[C@@H]2CC[C@@]3(C)[C@H](c4ccoc4)OC(=O)C[C@]13O[C@H]1CC(=O)C(C)(C)[C@H](C(OC(C)=O)C(=O)OC)[C@]12C (stereo partly drawn) the Potency [1] was “inactive” and the Potency [3] was “inactive”.

In the case of CC[C@H]1CN2CC[C@H]1C[C@H]2[C@H](O)c1ccnc2ccc(OC)cc12, the Potency [1] is reported as “inactive” and the Potency [3] is reported as “inactive”.

In the case of COc1cc(CCNCc2ccccc2O)c(OC)cc1C#N, the Potency [1] is reported as “inactive”, the Potency [2] is reported as 1.9 µM (active) and the Potency [3] is reported as “inactive”.

With CC(=O)OC12C(O)C(C)C3(O)C4C=C(C)C(=O)C4CC(CO)=CC3C1C2(C)C (stereo not drawn) the Potency [1] was “inactive” and the Potency [3] was “inactive”.

With CN(C(=O)Cc1ccccc1)C(CN1CCCC1)c1ccccc1 (stereo not drawn) the Potency [1] was “inactive”, the Potency [2] was 0.0849 µM (active) and the Potency [3] was “inactive”.

In the case of COC(=O)N1CCN(C(=O)Cc2ccc(Cl)c(Cl)c2)[C@@H](CN2CCCC2)C1, the Potency [1] is reported as “inactive”, the Potency [2] is reported as 4.77 µM (active) and the Potency [3] is reported as “inactive”.

With Cc1c(Cl)cccc1S(=O)(=O)Nc1nc(CC(=O)N2CCN(C)CC2)cs1 the Potency [1] was “inactive”, the Potency [2] was “inactive” and the Potency [3] was “inactive”.

With CC(C)[C@@H](CN1CC[C@@](C)(c2cccc(O)c2)[C@@H](C)C1)NC(=O)[C@H]1Cc2ccc(O)cc2CN1 the Potency [1] was “inactive”, the Potency [2] was 6.01 µM (active) and the Potency [3] was 18.3 µM (active).

For COCC1OC(=O)c2coc3c2C1(C)C1=C(C3=O)C2CCC(=O)C2(C)CC1O (stereo not drawn), the Potency [1] was “inactive” and the Potency [3] was “inactive”.

With C/C=C(\C)C(=O)OC1CC2C(C)(C)OC(=O)CC(OC(C)=O)C2(C)C2CC(OC(=O)C(C)C)C3(C)C(c4ccoc4)CC4OC43C12C (stereo not drawn) the Potency [1] was “inactive” and the Potency [3] was “inactive”.

With CCC(C)(C#N)O[C@@H]1O[C@H](CO)[C@@H](O)[C@H](O)[C@H]1O (stereo partly drawn) the Potency [1] was “inactive” and the Potency [3] was “inactive”.

For CCc1c(C(=O)C(N)=O)c2c(OCC(=O)OC)cccc2n1Cc1ccccc1, the Potency [1] was “inactive”, the Potency [2] was “inactive” and the Potency [3] was “inactive”.

For CCCCCCn1c(=O)c(C(=O)Nc2ccc(C(=O)OCCC)cc2)c(O)c2ccccc21, the Potency [1] was “inactive”, the Potency [2] was “inactive” and the outcome [3] was “inactive [at 9.23 µM]”.

In the case of COc1ccccc1CN[C@H]1C2CCN(CC2)[C@H]1C(c1ccccc1)c1ccccc1, the Potency [1] is reported as “inactive”, the Potency [2] is reported as 0.19 µM (active) and the Potency [3] is reported as “inactive”.

In the case of C[CH2][Hg][S]c1ccccc1C(=O)O, the Potency [1] is reported as 22.4 µM (active), the outcome [6] is reported as “inactive” and the Potency [4] is reported as 5.01 µM (active). For the same molecule, the Potency [3] was 0.668 µM (active).

For OC1(c2ccc(Cl)cc2)c2ccccc2C2=NCCN21 (stereo not drawn), the Potency [1] was “inactive” and the Potency [2] was 2.68 µM (active).

In the case of Clc1ccc(OCC2=NCCN2)cc1Cl, the Potency [1] is reported as “inactive”, the Potency [2] is reported as 8.49 µM (active) and the Potency [3] is reported as “inactive”.

In the case of CC1=C2C[C@H]3[C@@H](CC=C4C[C@@H](O)CC[C@@]43C)[C@@H]2CC[C@]12O[C@@H]1C[C@H](C)CN[C@H]1[C@H]2C, the Potency [1] is reported as “inactive”, the outcome [5] is reported as “inactive” and the Potency [7] is reported as 17.8 µM (active).

With COC(=O)C1(C)CCC(O)C2(C)c3c(O)cc(C(C)C)cc3C(O)C(OC(C)=O)C12 (stereo not drawn) the Potency [1] was “inactive” and the Potency [3] was “inactive”.

In the case of OCCCCC#Cc1cncc(OC[C@@H]2CCN2)c1, the Potency [1] is reported as “inactive”, the Potency [2] is reported as “inactive” and the Potency [3] is reported as “inactive”.

In the case of C[C@H]1C(=O)O[C@H]2[C@H](O)[C@]34C5OC(=O)[C@]3(O[C@@H]3OC(=O)[C@H](O)C34[C@H](C(C)(C)C)[C@H]5O)C12O (stereo partly drawn), the Potency [1] is reported as “inactive” and the Potency [3] is reported as “inactive”.
